Source: PubChem BioAssay
Tb PYK inh: inhibitors of Trypanosoma brucei pyruvate kinase. TbPYK enzyme, Kinase-Glo Plus ATP luminescence, 45 min. AID 624173. actives 0.12% (n = 410,000). Potency, µM (titrated, usually from 76.8 µM), for inactives: top-dose activity, negative = inhibition, actives largely listed as inhibitors. Q57TT1; further: potency means the concentration at half of the fitted maximal effect; on the % scale 0 is the no-effect control and ±100 the full control effect; nearly all actives have a fitted effect of over 50% in size
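Luminescence from Kinase-Glo Plus, added after a 45-minute room-temperature reaction, served as the end-point read-out. The enzyme and substrate were preincubated with compound before ADP (130 uM final) initiated turnover. Concentration-effect curves came from normalized qHTS data.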
Shiga inhibitor: inhibitors of Shiga toxin in Vero cells; inhibition, % at 38.7 µM; actives 9.2% (n = 290,000); Vero cells, Shiga toxin protein synthesis inhibition reporter; in the data active means inhibition mostly above about 28%, no sharp cut-off; inactive means mostly below about 43%; further: 0% is about no effect
LmPK inhibitor: blocks Leishmania mexicana pyruvate kinase activity; actives 0.37% (n = 290,000); Q27686; AID 1721; purified LmPK, Kinase-Glo ATP luminescence, 1 h; Potency, µM (titrated, usually from 57.5 µM), inactives show at the highest dose activity change, negative = inhibition, usual class: inhibitors; further: potency means the concentration at half of the fitted maximal effect; on the % scale 0 is the no-effect control and ±100 the full control effect
Target sequence (Q27686 whole entry, looked up): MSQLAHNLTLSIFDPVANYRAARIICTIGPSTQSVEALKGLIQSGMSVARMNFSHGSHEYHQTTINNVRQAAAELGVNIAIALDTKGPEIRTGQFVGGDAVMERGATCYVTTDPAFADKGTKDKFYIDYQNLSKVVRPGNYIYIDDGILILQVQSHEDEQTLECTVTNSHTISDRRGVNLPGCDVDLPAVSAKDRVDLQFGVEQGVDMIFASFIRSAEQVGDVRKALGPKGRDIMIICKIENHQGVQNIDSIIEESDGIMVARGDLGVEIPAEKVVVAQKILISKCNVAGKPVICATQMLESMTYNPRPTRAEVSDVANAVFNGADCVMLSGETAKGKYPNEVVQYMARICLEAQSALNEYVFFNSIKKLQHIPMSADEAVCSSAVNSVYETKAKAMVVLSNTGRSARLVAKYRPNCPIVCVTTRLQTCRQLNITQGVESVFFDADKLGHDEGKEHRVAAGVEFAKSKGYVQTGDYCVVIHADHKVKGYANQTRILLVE
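Kinase-Glo luminescence read after 1 h RT reaction of 0.1 nM LmPK with 0.5 mM PEP and 0.1 mM ADP. Activity scaled between uninhibited and enzyme-free controls.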
Cycloheximide cs: affects cycloheximide protein synthesis inhibition readout, counter-screen | AID 2314 | actives 12% (n = 300,000) | max response, % | cell reporter, cycloheximide protein synthesis inhibition counterscreen; in the data active means max response mostly above about 13%, no sharp cut-off; inactive means mostly below about 14%; further: read at 38.3 µM for the half of the compounds with a filed dose; 0% is about no effect
Giardia FBPA inh: inhibitors of Giardia lamblia fructose-1,6-bisphosphate aldolase; A8B2U2; purified Giardia FBPA; Potency, µM (highest dose often 59.6 µM), for the others: top-dose activity, negative = inhibition, actives largely listed as inhibitors; actives 0.71% (n = 290,000); further: potency means the concentration at half of the fitted maximal effect; on the % scale 0 is the no-effect control and ±100 the full control effect; nearly all actives have a fitted effect of over 55% in size
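Giardia FBPA (40 nM reagent) was preincubated 10 min at RT with compound (up to 57.5 uM final), then substrate plus GAPDH/TPI/NAD/arsenate coupling system with diaphorase/resazurin was added; resorufin fluorescence (525/598 nm) was read after 20 min.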
RE007 growth inh: less growth of the S. pombe RE007 Vpr strain | S. pombe RE007 Vpr strain, BacTiter-Glo ATP luminescence, 24 h | Potency, µM (titrated, usually from 92.2 µM), for inactives: top-dose activity change, negative = less growth, usual class: inhibitors | actives 0.21% (n = 360,000); active means well fitted falling curve with a large enough effect; inconclusive means small, poorly fitted or top-dose-only effect; inactive means no such curve, though single readings can be large or run the other way; further: potency means the concentration at half of the fitted maximal effect; on the % scale 0 is the no-effect control and ±100 the full control effect; nearly all actives have a fitted effect of over 50% in size
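Fission yeast RE007 carrying one integrated HIV-1 vpr copy, seeded at OD 0.01 in PMG+AL medium with 23 nL pinned compound. Grown 24 h at 30 degrees; viability read by BacTiter-Glo luminescence after 5 min.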
* hit, by the source's call; [ ] = dose if it differs, or a comment. Only a selection was taken, and hits are over-represented in it overall. Unless noted, the call rests on the fitted dose curve; in most records, active means well fitted curve in the direction sought with a large enough effect; inconclusive means small, poorly fitted or top-dose-only effect, or another doubt; inactive means no such curve, though single readings can be large; an effect the other way counts as inactive or inconclusive.

For CC(C)(C)C(=O)Nc1nnc(CCc2ccccc2)s1 the results were Tb PYK inh -8.7%, Shiga inhibitor 81.5*, LmPK inhibitor 0.3%, Cycloheximide cs 49.6*, Giardia FBPA inh 15.8% and RE007 growth inh 11.8%.
O=C(O)c1ccc(S(=O)(=O)c2ccc3c(c2)C(=O)N(NC(=O)c2ccccc2)C3=O)cc1 was read as Tb PYK inh 1.5%, Shiga inhibitor 58.8, LmPK inhibitor 2.5%, Cycloheximide cs 6.7, Giardia FBPA inh inconclusive and RE007 growth inh 5.4%.
O=C(Nc1ccc2[nH]ncc2c1)c1cccc(F)c1 was read as Tb PYK inh -3.8%, Shiga inhibitor 65.3*, LmPK inhibitor -2.7%, Cycloheximide cs 29.0*, Giardia FBPA inh -1.3% and RE007 growth inh 12.8%.
For O=S(=O)(c1ccc(Cl)cc1)c1nc(-c2cccs2)oc1SCc1ccc(F)cc1 the results were Tb PYK inh -7.0%.
Screening Cc1cc(-c2onc3ccc(Cl)cc23)ccc1O returned Tb PYK inh -7.0%, Shiga inhibitor 49.6*, LmPK inhibitor -8.0%, Cycloheximide cs 27.1*, Giardia FBPA inh -0.5% and RE007 growth inh -1.2%.
Screening Oc1ccc(/C=N/Nc2ncc(Cl)cc2Cl)cc1 returned Tb PYK inh -1.8%, Shiga inhibitor 111.3*, LmPK inhibitor 0.0%, Cycloheximide cs 50.3*, Giardia FBPA inh -0.8% and RE007 growth inh -4.5%.
Fc1ccc(C(NCCc2ccc(Cl)cc2)c2nnc(-c3ccccc3Cl)o2)cc1 (centres undefined) was read as Tb PYK inh -6.2%.
For Cc1ccc(C(=O)NN=Cc2ccc3c(c2)OCO3)cc1 the results were Tb PYK inh 4.2% and RE007 growth inh 9.8%.
Cc1cc(C(=O)CSc2ncccn2)c(C)n1Cc1ccco1 was read as Tb PYK inh 2.9%, Shiga inhibitor 78.5*, LmPK inhibitor 0.1%, Cycloheximide cs 45.6*, Giardia FBPA inh -3.5% and RE007 growth inh 2.1%.
`CCCCN1C(=O)C(=O)N(CC(=O)c2ccc3c(c2)CCCC3)C1=O` gave Tb PYK inh -6.5% and RE007 growth inh 0.3%.
For Cc1ccc(OCC(=O)Nc2sc3c(c2C#N)CCC3)cc1C the results were Tb PYK inh -2.9%, Shiga inhibitor 15.6, LmPK inhibitor 2.2%, Cycloheximide cs -1.8, Giardia FBPA inh -8.0% and RE007 growth inh -14.5%.
N/C(=N\OC(=O)COc1ccc(Cl)cc1Cl)c1ccccn1 was read as Tb PYK inh 0.3%, Shiga inhibitor 47.7*, LmPK inhibitor -19.3%, Cycloheximide cs 35.2*, Giardia FBPA inh 0.8% and RE007 growth inh 8.7%.
`CC(CC(=O)O)CC(=O)Nc1cccc([N+](=O)[O-])c1` (centres undefined) gave Tb PYK inh 2.3%, Shiga inhibitor -9.1, LmPK inhibitor 6.6%, Cycloheximide cs -2.0, Giardia FBPA inh -0.8% and RE007 growth inh -7.1%.
For CC(C)Cc1cc(C(=O)Nc2cc(Cl)ccc2Cl)no1 the results were Tb PYK inh -1.2%, Shiga inhibitor 7.1, LmPK inhibitor -2.9%, Cycloheximide cs -2.0, Giardia FBPA inh 0.2% and RE007 growth inh -6.1%.
Screening CCN(Cc1ccccc1)C(=O)C1CCC(CNS(=O)(=O)c2ccc3c(c2)CCCC(=O)N3)CC1 (centres undefined) returned Tb PYK inh -3.0%.
For COc1ccc(/C=N/NC(N)=S)cc1 the results were Tb PYK inh 2.5%, Shiga inhibitor 18.1, LmPK inhibitor 3.6%, Cycloheximide cs 12.7*, Giardia FBPA inh inconclusive and RE007 growth inh -24.1%.
For O=C1c2ccccc2C(=O)N1CCCc1nc(-c2ccncc2)no1 the results were Shiga inhibitor 22.7, LmPK inhibitor 6.2%, Cycloheximide cs -0.3, Giardia FBPA inh 7.8% and RE007 growth inh 3.0%[3.69 µM].
`Clc1cnc(N/N=C/c2ccco2)c(Cl)c1` gave Tb PYK inh -16.9%, Shiga inhibitor 94.5*, LmPK inhibitor -14.1%, Cycloheximide cs 57.2*, Giardia FBPA inh -24.1% and RE007 growth inh 41.5%.
`CC(C)c1ccc(NC(=O)c2cc(Br)ccc2Br)cc1` gave Tb PYK inh 3.0%, Shiga inhibitor 60.0*, LmPK inhibitor -5.3%, Cycloheximide cs 43.1*, Giardia FBPA inh -6.2% and RE007 growth inh -4.1%.
For O=C(N/N=C/c1ccc2c(c1)OCO2)c1ccc(NC(=O)c2ccccc2Cl)cc1 the results were Tb PYK inh -3.0%, Shiga inhibitor 25.0, LmPK inhibitor -4.2%, Cycloheximide cs 11.5, Giardia FBPA inh -6.7% and RE007 growth inh 0.3%.
O=C(/C=C/c1ccccc1)N1CCOCC1 was read as Tb PYK inh -4.5%, Shiga inhibitor 6.4, LmPK inhibitor -0.1%, Cycloheximide cs 13.7, Giardia FBPA inh -2.0% and RE007 growth inh -6.7%.
Screening COc1cccc2oc(-c3ccc(O)cc3)cc(=O)c12 returned Giardia FBPA inh -1.7%.
`O=C(OCc1ccc(F)cc1)c1cc2ccccc2cc1O` gave Tb PYK inh -6.4%, Shiga inhibitor 14.7, LmPK inhibitor -3.6%, Cycloheximide cs 8.6*, Giardia FBPA inh 1.8% and RE007 growth inh -8.4%.
For CCCC/C=C/[C@H](c1ccccc1)[C@H](CO)Cc1ccccc1 the results were Shiga inhibitor 39.8, Cycloheximide cs 4.9 and Giardia FBPA inh -3.0%.
For Cc1ccccc1NC(=O)/C=C/c1cccs1 the results were Tb PYK inh -20.8%, Shiga inhibitor 70.2*, LmPK inhibitor -22.1%, Cycloheximide cs 27.5*, Giardia FBPA inh -1.7% and RE007 growth inh -18.1%.
CC(=O)Nc1ccc(NC(=O)CSc2cn(CC(=O)N(C(C)C)C(C)C)c3ccccc23)cc1 was read as Tb PYK inh 0.1%.
For Cc1[nH]n(-c2ccccc2)c(=O)c1C=Nc1cccc2cccnc12 the results were Tb PYK inh -2.6%, Shiga inhibitor 9.6, LmPK inhibitor 1.1%, Cycloheximide cs 1.2, Giardia FBPA inh -19.0% and RE007 growth inh -3.8%.
`CCc1ccc(CN(C)C(=O)CCc2nnc(COc3ccccc3)o2)cc1` gave Tb PYK inh 7.0%, Shiga inhibitor 80.8*, LmPK inhibitor 2.2%, Cycloheximide cs 29.7*, Giardia FBPA inh 0.1% and RE007 growth inh 5.6%.
`CCS(=O)(=O)c1ncc(Cl)c(C(=O)N(Cc2ccccc2)Cc2ccco2)n1` gave Tb PYK inh 0.9%.
Screening Cc1cc(NC(=S)NC(=O)C2CC2)ccc1Br returned Tb PYK inh 2.4%, Shiga inhibitor 127.8*, LmPK inhibitor -0.9%, Cycloheximide cs 51.4*, Giardia FBPA inh 4.6% and RE007 growth inh inconclusive.
Screening CCOc1ccc2nc(NC(=O)Nc3cccs3)sc2c1 returned Tb PYK inh -4.0%, Shiga inhibitor 71.8*, LmPK inhibitor -7.0%, Cycloheximide cs 62.7*, Giardia FBPA inh 0.7% and RE007 growth inh -7.6%.
